For some of these results: Results with a measured potency or affinity are listed apart.

What all share (parameters): scale not given: direction of the effect not stated beside the values
The target of experiment [1] is Protein translocase subunit SecA (Escherichia coli (strain K12)) (UniProt P10408). As to the kind of experiment: Assay to Identify E. coli SecA ATPase Inhibitors. It counts as functional. The settings on record: 30 µM.
In experiment [2] the target is T1, Ubiquitin-activating enzyme e1, putative (Leishmania donovani (strain BPK282A1)) (UniProt E9BSI1).
T1 sequence (whole entry): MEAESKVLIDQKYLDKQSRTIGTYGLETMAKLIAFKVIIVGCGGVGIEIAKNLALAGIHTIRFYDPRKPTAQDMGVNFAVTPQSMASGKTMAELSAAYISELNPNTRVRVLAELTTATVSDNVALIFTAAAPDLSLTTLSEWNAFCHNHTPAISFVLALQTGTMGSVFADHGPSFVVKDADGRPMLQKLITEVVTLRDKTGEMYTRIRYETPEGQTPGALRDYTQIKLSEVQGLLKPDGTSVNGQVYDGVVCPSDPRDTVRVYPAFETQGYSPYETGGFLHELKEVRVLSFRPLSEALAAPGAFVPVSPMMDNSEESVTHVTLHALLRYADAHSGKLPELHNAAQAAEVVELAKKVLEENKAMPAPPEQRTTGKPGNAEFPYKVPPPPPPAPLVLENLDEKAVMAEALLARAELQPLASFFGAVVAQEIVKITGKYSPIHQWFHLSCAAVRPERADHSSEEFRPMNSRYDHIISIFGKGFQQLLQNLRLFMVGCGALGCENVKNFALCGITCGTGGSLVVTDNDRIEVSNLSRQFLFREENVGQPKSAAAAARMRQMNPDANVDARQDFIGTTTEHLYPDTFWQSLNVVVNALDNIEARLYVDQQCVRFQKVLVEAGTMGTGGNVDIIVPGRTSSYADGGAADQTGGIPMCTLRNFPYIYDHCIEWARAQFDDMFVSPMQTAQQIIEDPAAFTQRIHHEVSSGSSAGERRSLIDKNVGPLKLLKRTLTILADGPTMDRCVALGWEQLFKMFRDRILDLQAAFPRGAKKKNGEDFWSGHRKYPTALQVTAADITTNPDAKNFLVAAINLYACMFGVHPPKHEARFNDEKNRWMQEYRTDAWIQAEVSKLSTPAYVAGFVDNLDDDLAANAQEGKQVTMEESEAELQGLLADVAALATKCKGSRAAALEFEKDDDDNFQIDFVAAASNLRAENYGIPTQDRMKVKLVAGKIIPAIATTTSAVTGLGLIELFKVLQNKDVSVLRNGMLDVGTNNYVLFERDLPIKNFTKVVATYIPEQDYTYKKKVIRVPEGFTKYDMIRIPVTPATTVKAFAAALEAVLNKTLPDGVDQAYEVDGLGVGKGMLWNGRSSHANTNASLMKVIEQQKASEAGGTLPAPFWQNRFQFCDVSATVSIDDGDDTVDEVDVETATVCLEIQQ
Nature of the experiment: Leishmania donovani Ubiquitin Activating Enzyme (LdE1). It is filed as functional. The note with it: 30 µM.

The target in experiment [3] is AMP-activated protein kinase, AMPK (Homo sapiens) (UniProt P54646+O43741+P54619+Q9UGJ0+Q9Y478+Q13131+Q9UGI9). As to the kind of experiment: AMP-dependent Kinase enzyme assay. An in vitro enzyme assay that detects ADP turnover that is directly proportional to AMPK activity. This uses naive AMPK that is activated during the assay with MK-8722. It is filed as functional. The note with it: 30 µM.

The target in experiment [4] is Sialic acid-binding Ig-like lectin 9 (Homo sapiens) (UniProt Q9Y336). As to the kind of experiment: Hs-Siglec9 ALPHAscreen SOP 20170721. The note with it: 10 µM.
Chain of Sialic acid-binding Ig-like lectin 9 (Homo sapiens) (Q9Y336 whole entry): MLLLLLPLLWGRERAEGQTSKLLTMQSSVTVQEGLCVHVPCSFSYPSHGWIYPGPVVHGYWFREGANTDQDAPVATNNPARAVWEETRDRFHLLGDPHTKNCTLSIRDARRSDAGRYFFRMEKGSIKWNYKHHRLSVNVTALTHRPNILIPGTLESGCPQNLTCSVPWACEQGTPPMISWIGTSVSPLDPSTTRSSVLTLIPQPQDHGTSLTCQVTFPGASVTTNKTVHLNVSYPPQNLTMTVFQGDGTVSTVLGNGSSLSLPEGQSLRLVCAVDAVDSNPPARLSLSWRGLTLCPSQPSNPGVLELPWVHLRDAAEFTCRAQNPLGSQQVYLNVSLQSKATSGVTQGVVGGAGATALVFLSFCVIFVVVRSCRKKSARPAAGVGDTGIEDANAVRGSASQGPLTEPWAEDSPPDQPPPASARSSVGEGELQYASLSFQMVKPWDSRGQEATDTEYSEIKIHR
The subject of the next experiment is Trypanosoma cruzi. As to the kind of experiment: Trypanosoma cruzi phosphomannomutase and mannose-1-phosphate guanylyltransferase assay. It counts as functional. The note with it: 10 µM.
Experiment [5] deals with T2, Arginase-2, mitochondrial (Homo sapiens) (UniProt P78540).
T2 sequence (whole entry): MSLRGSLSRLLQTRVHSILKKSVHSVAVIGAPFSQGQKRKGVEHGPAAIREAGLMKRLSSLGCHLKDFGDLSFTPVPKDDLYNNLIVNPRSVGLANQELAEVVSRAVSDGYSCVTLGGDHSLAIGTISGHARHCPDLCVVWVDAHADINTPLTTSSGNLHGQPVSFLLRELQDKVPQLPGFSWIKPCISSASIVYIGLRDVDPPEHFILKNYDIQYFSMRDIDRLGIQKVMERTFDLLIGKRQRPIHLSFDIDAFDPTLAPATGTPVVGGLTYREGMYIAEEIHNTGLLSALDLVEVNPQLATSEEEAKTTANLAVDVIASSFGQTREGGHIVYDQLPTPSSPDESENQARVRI
As to the kind of experiment: in vitro enzyme assay to detect the production of urea directly proportional to the activity of Arginase II. Note: in the data most compounds retested in dose-response had high values. It counts as functional. The settings on record: 33.3 µM.

The target in experiment [6] is T3, Proteasome subunit beta (Trypanosoma cruzi) (UniProt O96673).
T3 sequence (whole entry): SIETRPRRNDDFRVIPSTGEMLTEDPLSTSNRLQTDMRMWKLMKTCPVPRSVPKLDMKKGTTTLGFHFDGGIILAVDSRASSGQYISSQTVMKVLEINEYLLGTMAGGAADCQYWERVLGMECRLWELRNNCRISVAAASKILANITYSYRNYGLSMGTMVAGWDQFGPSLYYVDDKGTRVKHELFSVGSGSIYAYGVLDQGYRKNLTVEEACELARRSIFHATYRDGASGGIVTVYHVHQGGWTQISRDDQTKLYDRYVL
As to the kind of experiment: Trypanosoma cruzi proteasome chymotrypsin-like activity (TcProtChymo) assay. Note: in the data most compounds retested in dose-response had high values. The note with it: 9.37 µM. It is filed as functional.

Another experiment is filed under the species Homo sapiens. Nature of the experiment: To identify inhibition of the IFN signalling (Jak-Stat) pathway via expression of an eGFP reporter gene under the control of an IFN-stimulated response element (ISRE) containing MxA promoter. It counts as functional. The note with it: 30 µM.
Experiment [7] addresses T4, Tyrosyl-tRNA synthetase, putative (Trypanosoma cruzi (strain CL Brener)) (UniProt Q4DSP6).
T4 sequence (whole entry): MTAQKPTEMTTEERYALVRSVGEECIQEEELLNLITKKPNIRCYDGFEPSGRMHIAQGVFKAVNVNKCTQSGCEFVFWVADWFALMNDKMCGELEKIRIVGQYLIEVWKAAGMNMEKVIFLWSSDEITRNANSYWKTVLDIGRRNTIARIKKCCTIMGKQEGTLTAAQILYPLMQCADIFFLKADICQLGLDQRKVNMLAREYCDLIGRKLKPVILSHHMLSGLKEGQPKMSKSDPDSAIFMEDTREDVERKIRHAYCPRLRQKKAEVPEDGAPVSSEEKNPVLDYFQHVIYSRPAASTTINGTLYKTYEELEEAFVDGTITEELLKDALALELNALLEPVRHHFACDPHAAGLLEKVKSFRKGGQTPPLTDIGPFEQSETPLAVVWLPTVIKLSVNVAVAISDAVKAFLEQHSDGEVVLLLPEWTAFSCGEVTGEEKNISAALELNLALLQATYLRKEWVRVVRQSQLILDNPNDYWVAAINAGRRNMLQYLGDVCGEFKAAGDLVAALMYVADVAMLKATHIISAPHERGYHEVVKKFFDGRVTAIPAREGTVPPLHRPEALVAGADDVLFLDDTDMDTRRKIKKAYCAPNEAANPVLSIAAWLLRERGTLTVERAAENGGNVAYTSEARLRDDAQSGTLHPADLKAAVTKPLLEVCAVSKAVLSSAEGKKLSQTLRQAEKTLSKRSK
Nature of the experiment: Trypanosoma cruzi tyrosyl tRNA synthetase (TcYRS) _High Tyrosine SOP. Note: in the data most compounds retested in dose-response had high values. It counts as functional. The settings on record: 30 µM.

In experiment [8] the target is T4, Tyrosyl-tRNA synthetase, putative (Trypanosoma cruzi (strain CL Brener)). Nature of the experiment: Trypanosoma cruzi tyrosyl tRNA synthetase (TcYRS) SOP. The settings on record: 30 µM. It counts as functional.
Experiment [9] has as its target Chromo domain-containing protein 1 (Saccharomyces cerevisiae (strain ATCC 204508 / S288c) (Baker's yeast)) (UniProt P32657). As to the kind of experiment: ScCHD-1 Enzyme Inhibition Assay. Note: in the data most compounds retested in dose-response had high values. It is filed as functional. The settings on record: 30 µM.

Chain of Chromo domain-containing protein 1 (Saccharomyces cerevisiae (strain ATCC 204508 / S288c) (Baker's yeast)) (P32657 whole entry, the tested form may be a part): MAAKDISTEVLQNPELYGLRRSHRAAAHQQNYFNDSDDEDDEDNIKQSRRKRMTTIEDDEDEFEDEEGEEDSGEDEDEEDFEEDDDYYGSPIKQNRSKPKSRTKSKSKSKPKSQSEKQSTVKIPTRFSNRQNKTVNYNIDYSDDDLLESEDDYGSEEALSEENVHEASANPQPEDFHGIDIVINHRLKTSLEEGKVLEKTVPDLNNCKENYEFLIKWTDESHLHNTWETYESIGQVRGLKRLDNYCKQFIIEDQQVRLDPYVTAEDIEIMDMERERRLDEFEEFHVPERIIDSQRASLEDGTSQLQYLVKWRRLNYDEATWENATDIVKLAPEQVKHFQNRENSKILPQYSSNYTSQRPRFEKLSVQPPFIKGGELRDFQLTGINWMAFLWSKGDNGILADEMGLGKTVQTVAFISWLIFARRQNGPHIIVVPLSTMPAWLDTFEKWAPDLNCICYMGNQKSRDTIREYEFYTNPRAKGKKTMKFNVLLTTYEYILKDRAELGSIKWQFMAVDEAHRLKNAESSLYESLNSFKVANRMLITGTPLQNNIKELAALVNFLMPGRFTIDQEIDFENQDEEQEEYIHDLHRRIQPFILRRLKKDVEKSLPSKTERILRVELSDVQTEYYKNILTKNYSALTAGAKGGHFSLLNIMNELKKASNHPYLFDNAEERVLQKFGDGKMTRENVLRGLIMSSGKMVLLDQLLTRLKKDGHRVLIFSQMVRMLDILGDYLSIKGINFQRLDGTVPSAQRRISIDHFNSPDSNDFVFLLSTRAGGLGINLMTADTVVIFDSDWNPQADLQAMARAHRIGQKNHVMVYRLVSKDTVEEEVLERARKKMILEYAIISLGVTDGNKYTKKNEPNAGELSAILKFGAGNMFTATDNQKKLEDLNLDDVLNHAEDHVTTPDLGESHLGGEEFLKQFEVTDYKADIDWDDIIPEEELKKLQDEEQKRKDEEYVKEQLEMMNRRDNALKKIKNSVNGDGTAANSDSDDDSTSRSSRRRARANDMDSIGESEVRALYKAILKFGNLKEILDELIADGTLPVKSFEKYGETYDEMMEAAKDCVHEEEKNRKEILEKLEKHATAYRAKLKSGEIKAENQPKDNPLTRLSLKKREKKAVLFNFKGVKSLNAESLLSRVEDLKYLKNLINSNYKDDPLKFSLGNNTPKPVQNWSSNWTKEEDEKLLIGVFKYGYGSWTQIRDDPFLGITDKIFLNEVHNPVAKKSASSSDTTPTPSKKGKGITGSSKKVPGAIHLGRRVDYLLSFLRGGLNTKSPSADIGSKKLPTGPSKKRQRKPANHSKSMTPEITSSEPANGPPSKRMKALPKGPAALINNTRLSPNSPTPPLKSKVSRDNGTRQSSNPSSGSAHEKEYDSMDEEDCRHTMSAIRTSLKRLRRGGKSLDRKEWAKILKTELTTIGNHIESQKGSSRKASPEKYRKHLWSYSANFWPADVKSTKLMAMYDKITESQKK
Chain of Protein translocase subunit SecA (Escherichia coli (strain K12)) (P10408 whole entry): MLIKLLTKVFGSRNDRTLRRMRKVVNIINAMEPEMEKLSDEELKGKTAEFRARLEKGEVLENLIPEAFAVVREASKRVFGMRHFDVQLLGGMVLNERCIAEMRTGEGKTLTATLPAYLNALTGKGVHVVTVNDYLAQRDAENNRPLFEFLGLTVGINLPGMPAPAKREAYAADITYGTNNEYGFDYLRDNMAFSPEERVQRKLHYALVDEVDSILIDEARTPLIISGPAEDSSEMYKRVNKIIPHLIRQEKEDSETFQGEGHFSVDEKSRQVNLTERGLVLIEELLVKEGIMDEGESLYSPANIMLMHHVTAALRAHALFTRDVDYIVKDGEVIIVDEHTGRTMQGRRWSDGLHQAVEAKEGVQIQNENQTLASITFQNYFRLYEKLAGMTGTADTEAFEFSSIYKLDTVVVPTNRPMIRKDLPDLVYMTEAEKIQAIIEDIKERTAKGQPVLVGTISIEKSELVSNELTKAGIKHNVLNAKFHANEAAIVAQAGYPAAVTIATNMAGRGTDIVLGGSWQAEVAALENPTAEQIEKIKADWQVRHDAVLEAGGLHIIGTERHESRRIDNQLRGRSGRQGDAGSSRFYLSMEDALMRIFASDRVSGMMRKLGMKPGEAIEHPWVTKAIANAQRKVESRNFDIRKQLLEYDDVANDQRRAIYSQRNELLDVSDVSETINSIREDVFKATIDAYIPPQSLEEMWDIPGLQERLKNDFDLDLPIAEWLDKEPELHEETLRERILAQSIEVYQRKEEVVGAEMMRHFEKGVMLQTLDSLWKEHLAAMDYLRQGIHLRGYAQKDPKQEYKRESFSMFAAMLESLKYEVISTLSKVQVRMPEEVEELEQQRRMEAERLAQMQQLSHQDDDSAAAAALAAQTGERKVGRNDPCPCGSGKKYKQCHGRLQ

Turning to `Cc1n[nH]c(C)c1NC(=O)CN1CCCC(CNC(=O)C(C)(C)C)C1` (stereo unspecified), the Percent Effect is -2.53% in experiment [1]; 2.63% in [2]; 0.454% in experiment [3]; 5.58% in [4]; -0.188% in the experiment with Trypanosoma cruzi; 2.68% in experiment [5]. Besides, the Percent Effect was 8.19% in [6]; 21.7% in the experiment filed under Homo sapiens; -1.47% in experiment [7]; -2.44% in experiment [8]; 0.796% in experiment [9].
With `CC(CNC(=O)N1CCSCC1)Cc1cccs1` (stereo unspecified), the Percent Effect in [1] was -4.11%; in experiment [2], 0%; in experiment [3] it was 0.113%; in experiment [4], -1.72%; in the experiment with Trypanosoma cruzi, -0.195%; in experiment [5], -2.08%. Moreover, the Percent Effect in experiment [6] was 5.83%; in the experiment listed under Homo sapiens, 1.53%; in experiment [7], 4.95%; in experiment [8], 6.1%; in [9] it was -3.96%.
Take `Cc1nc(C)c(CC(=O)N2C[C@H]3CC[C@@H]2CN(C(=O)N(C)C)C3)c(=O)[nH]1`: the Percent Effect was -12.8% in experiment [1]; 0% in experiment [2]; -2.11% in [3]; -2.97% in [4]; -5.18% with Trypanosoma cruzi; -1.74% in experiment [5]. For the same compound, the Percent Effect was -2.49% in [6]; 26.8% in the experiment listed under Homo sapiens; -1.07% in [7]; -1.24% in experiment [8]; -2.75% in experiment [9].
With `COCCCN1CCc2cncnc2C1`, the Percent Effect in [1] is -2.65%; in experiment [2] it was 5.06%; in [3] it was -237%; in [4], 6.45%; in the experiment with Trypanosoma cruzi it was 9.35%; in [5], 2.66%. For the same compound, the Percent Effect in [6] is 8.27%; in the experiment listed under Homo sapiens, -13.7%; in [7], 5.42%; in experiment [8], 8.86%; in experiment [9] it was -6.93%.
Regarding `CCc1nnc2n1CCN(C(=O)c1ccc(C(F)(F)F)nc1C)C2`, the Percent Effect is -6.11% in experiment [1]; 20.2% in experiment [2]; -4.83% in experiment [3]; 14.3% in experiment [4]; 5.95% in the experiment on Trypanosoma cruzi; -6.08% in [5]. In addition, the Percent Effect was 9.09% in [6]; -2.36% in the experiment filed under Homo sapiens; 2.46% in [7]; 16.5% in experiment [8]; -8.19% in experiment [9].
With `Cc1ncsc1C(=O)NC1CCN(Cc2cccnc2)CC1`, the Percent Effect in experiment [1] was -7.38%; in experiment [2] it was 10.4%; in experiment [3], -1.95%; in [4], 18.2%; in the experiment with Trypanosoma cruzi, 5.43%; in experiment [5], 2.85%. The Percent Effect in [6] was 7.94%; in the experiment listed under Homo sapiens, 15.2%; in experiment [7], 6.8%; in [8] it was 14.6%; in experiment [9], -11.8%.
In the case of `O=C(CCN1CCC(C(=O)c2cc(F)ccc2F)CC1)NC1CC1`, the Percent Effect in experiment [1] was -5.55%; in [2], 5.26%; in experiment [3], 2.46%; in [4], 2.22%; in the experiment on Trypanosoma cruzi, -0.0974%; in experiment [5], -1.18%. In addition, the Percent Effect is 12.4% in experiment [6]; 16.9% in the experiment filed under Homo sapiens; 3.19% in experiment [7]; 15.6% in experiment [8]; -3.85% in experiment [9].
As to `COc1cccc(S(=O)(=O)NC2CNC(=O)C2)c1` (stereo unspecified), the Percent Effect was -6% in experiment [1]; 2.74% in experiment [2]; 3.51% in [3]; 9.97% in experiment [4]; 6.66% with Trypanosoma cruzi; -1.36% in [5]. For the same compound, the Percent Effect in experiment [6] is 2.31%; in the experiment listed under Homo sapiens, -0.016%; in experiment [7], 4.3%; in [8], 12.5%; in experiment [9], -5.21%.
For `COCCNC(=O)C[C@@H]1COC[C@H]2CN(C(=O)c3cnccn3)C[C@@H]12`, the Percent Effect in [1] was -0.696%; in experiment [2], 8.22%; in experiment [3], -4.71%; in experiment [4], 7.09%; in the experiment with Trypanosoma cruzi it was 6.15%; in [5] it was 1.6%. For the same compound, the Percent Effect in experiment [6] is 11.2%; in the experiment listed under Homo sapiens it was 21.4%; in [7] it was 9.38%; in experiment [8] it was 13.6%; in experiment [9], -3.17%.
For the compound `O=C1N(c2ccc(Br)cc2)Cc2nc(=O)[nH]n21`, the Percent Effect was -6.3% in experiment [1]; 22.7% in [2]; -2.95% in experiment [3]; 0.772% in [4]; 1.38% in the experiment on Trypanosoma cruzi; -1.58% in [5]. For the same compound, the Percent Effect is 4.44% in experiment [6]; 7.62% in the experiment listed under Homo sapiens; 5.29% in experiment [7]; 15.4% in experiment [8]; -11.8% in experiment [9].
Regarding `O=C(CN1CCCC1Cn1cncn1)NC(C1CC1)C1CC1` (stereo unspecified), the Percent Effect is -1.42% in experiment [1]; -1.39% in experiment [2]; 2.21% in [3]; -0.594% in [4]; 2.04% with Trypanosoma cruzi; 1.32% in experiment [5]. The Percent Effect was 10.9% in [6]; -11.5% in the experiment filed under Homo sapiens; 3.16% in experiment [7]; 0% in [8]; -1.96% in experiment [9].

Source of the values: ChEMBL document CHEMBL3988442, “University of Dundee, Small-Polar-MMV Screening Library” (2021).
